# Records with an inconclusive call do not appear. A number with no mark means an inactive call. Activity calls are given as the source filed them. Calls come from the whole dose curve; as a rule, active = well fitted cell-killing curve with a large enough effect in the repeat runs; inconclusive = weak or mixed curves, or effect the other way; inactive = flat fitted curve, though single readings scatter.
# Assay: Nuclear factor erythroid 2-related factor 2/antioxidant responsive element (Nrf2/ARE) small molecule agonists: qHTS cell viability counter screen in human keratinocytes (AID 1919968); note: nearly all actives have a fitted effect of over 55% in size
# Conditions: KeratinoSens HaCaT ARE cells viability, CellTiter-Fluor, 24 h; series mostly up to 92.4 µM; activity change, negative = cytotoxicity: at the top concentration
# From the text: U.S. Tox21 Program National Center for Advancing Translational Sciences [NCATS] Division of Preclinical Innovation [DPI] U.S. Environmental Protection Agency [EPA] National Institutes of Environmental Health Sciences [NIEHS] National Toxicology Program [NTP] U.S. Food and Drug Administration [FDA] Tox21 Assay Overview: Oxidative stress has been implicated in the pathogenesis of a variety of diseases ranging from cancer to neurodegeneration. The antioxidant response element (ARE) signaling pathway plays an important role in the amelioration of oxidative stress. The KeratinoSens (Givaudan, Switzerland) is an in vitro test method which quantifies luciferase induction as a measure of activation of Keap1-Nrf2-antioxidationt/electrophile response element (ARE) dependant pathway in HaCaT human keratinocytes stably transfected with a selectable plasmid. The KeratinoSens assay is a cell-based assay with a reporter cell line to detect potential skin sensitizers by their ability to induce the Nrf2/ARE-response. The activation of the report gene under culture conditions can be detected by ONE-Glo Luciferase Assay System (Promega, Madison, WI). This cell line has been used to screen the Tox21 10K compound library to identify agonists that induce oxidative stress. The cytotoxicity of the Tox21 compound library against the KS-ARE cell line was tested in parallel by measuring the cell viability using CellTiter- Fluor assay system (Promega, Madison, WI) in the same wells.
# Tox21 Assay Protocol Summary: HaCaT derived cell line KeratinoSens were dispensed at 1,500 cells/5uL/well in 1536-well white wall/solid bottom plates using a Multidrop Combi (ThermoFisher Scientific, Waltham, MA) dispenser. After the assay plates were incubated at 37 C/5% CO2 for 5 h, 23 nL of compounds dissolved in DMSO, positive controls or DMSO only was transferred to the assay plate by a pintool workstation (Kalypsys, San Diego, CA). The plates were incubated at 37 C/5% CO2 for 23 h, followed by addition of 1uL/well of CellTiter-Fluor reagent into the assay plates using a Flying Reagent Dispenser (Aurora Discovery, San Diego, CA) for cell viability readout that measures cytotoxicity. After 1 h incubation at 37 C/5% CO2 the fluorescence intensity was measured using a ViewLux (PerkinElmer, Shelton, CT) plate reader.
# % is set by controls: 0 for no effect and ±100 for the full control effect; potency is the fitted concentration of half-maximal effect.
SMILES,"activity change, negative = cytotoxicity",Potency
CCOC(=O)Cc1ccccc1,6.45%,–
O=[N+]([O-])c1cc(C(F)(F)F)c(Cl)c([N+](=O)[O-])c1Cl,–,24.3 µM (active)
O=C(NC(=O)c1c(F)cccc1F)Nc1cc(Cl)c(F)c(Cl)c1F,2.67%,–
COP(=O)(OC)O/C(=C/Cl)c1cc(Cl)c(Cl)cc1Cl,-16.4%,–
CCN(CC)C(=O)N[C@@H]1C=C2c3cccc4[nH]cc(c34)C[C@@H]2N(C)C1,13.7% [at 42.5 µM],–
COc1nn(C(=O)NS(=O)(=O)c2ccccc2OC(F)(F)F)c(=O)n1C,-2.55%,–
CC(=O)[C@H]1CC[C@H]2[C@@H]3CC[C@H]4C[C@H](O)CC[C@]4(C)[C@H]3C(=O)C[C@]12C,-16.7% [at 42.5 µM],–
O=C(O)C(Br)CBr (stereo not given),-1.31%,–
O=C(CCCCl)c1ccc(F)cc1,-11.2% [at 42.5 µM],–
CCC(C)Nc1c([N+](=O)[O-])cc(C(C)(C)C)cc1[N+](=O)[O-] (stereo not given),8.24%,–
CCC1CCC(=O)O1 (stereo not given),-9.04%,–
CC(=O)C(Cl)(Cl)Cl,–,16.6 µM (active)
Nc1c(Cl)c(Cl)c(Cl)c(Cl)c1Cl,2.56%,–
COc1ncc(F)c2nc(S(=O)(=O)Nc3c(F)cccc3F)nn12,-0.327% [at 42.5 µM],–
CCCC[N+](=O)[O-],1.26%,–
CCCCc1ccc(O)cc1,-0.626%,–
CCNc1nc(NC(C)C(C)C)nc(SC)n1 (stereo not given),5.66%,–
CCC1(CCC(C)C)C(=O)NC(=O)NC1=O,8.38%,–
[F][Sn]([c]1ccccc1)([c]1ccccc1)[c]1ccccc1,–,0.864 µM (active)
S=C=Nc1ccccc1,-4.34%,–

SMILES,"activity change, negative = cytotoxicity",Potency
CC(=O)NC1CCSC1=O (stereo not given),1.64% [at 42.5 µM],–
COP(=S)(OC)Oc1ccc([N+](=O)[O-])c(C)c1,0.78%,–
CCC(COC(=O)c1cc(OC)c(OC)c(OC)c1)(c1ccccc1)N(C)C (stereo not given),7.98% [at 42.5 µM],–
CCCCCCCCCC(=O)O[C@H]1CC[C@H]2[C@@H]3CCC4=CC(=O)CC[C@@H]4[C@H]3CC[C@]12C,2.9% [at 42.5 µM],–
Clc1cccc(N2CCNCC2)c1,8.34% [at 42.5 µM],–
CCCCCOC(=O)c1ccccc1C(=O)OCCCCC,18.6%,–
CCCCP(CCCC)CCCC,1.17%,–
Clc1ccc(CCC(Cn2ccnc2)Sc2c(Cl)cccc2Cl)cc1 (stereo not given),–,29.8 µM (active)
CCOP(=O)(OCC)Oc1cc(C)nc(C(C)C)n1,1.44%,–
C1=CCC=C1,8.87%,–
O=C(Nc1ccccc1)Nc1cnns1,-5.68%,–
O=C(CCCN1CCC(n2c(=O)[nH]c3ccccc32)CC1)c1ccc(F)cc1,25.5% [at 42.5 µM],–
Clc1ccc(CO/N=C(\Cn2ccnc2)c2ccc(Cl)cc2Cl)c(Cl)c1,–,23.7 µM (active)
O=C(Cl)c1ccc(Cl)cc1,5.62%,–
Cc1cccc2sc3nncn3c12,-1.27%,–
c1cncc([C@@H]2CCCCN2)c1,-1.18%,–
COC(=O)C(C)N(C(=O)c1ccco1)c1c(C)cccc1C (stereo not given),-4.45%,–
CCc1ccc(C(=O)NN(C(=O)c2cc(C)cc(C)c2)C(C)(C)C)cc1,21.1%,–
CNC(=O)Oc1cccc(C(C)C)c1,-2.48%,–
CC(C)COP(=O)(OCC(C)C)OCC(C)C,3.4%,–
